Screening results deposited in PubChem by The Scripps Research Institute Molecular Screening Center.
In the library only some 4.1% were active in any assay of this set; here they are far more common.
DAX1 inh-1: inhibitors of human orphan nuclear receptor DAX1 (NR0B1). P51843. HEK293 Gal4-DAX1 luciferase reporter, luminescence. inhibition, % at 6.75 µM. actives 0.99% (n = 340,000). AID 504766;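 active = inhibition above the mean over all tested compounds plus 3 SD, cut at about 4.2% in these data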;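 also: 0% = DAX1-transfected cells with DMSO and 100% = empty-vector control cells with DMSO; inhibition shows as a rise in luminescence from relieved DAX1 repression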
Target sequence (P51843 207-470 limits assumed): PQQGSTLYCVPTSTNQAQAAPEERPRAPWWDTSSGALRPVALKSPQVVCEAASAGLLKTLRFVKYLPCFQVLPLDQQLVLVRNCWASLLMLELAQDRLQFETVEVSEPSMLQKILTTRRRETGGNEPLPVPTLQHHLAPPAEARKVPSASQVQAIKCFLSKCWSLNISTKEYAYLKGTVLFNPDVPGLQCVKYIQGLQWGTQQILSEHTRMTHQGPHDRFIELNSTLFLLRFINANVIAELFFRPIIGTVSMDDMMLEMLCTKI
hgDAF12 agonist: activates the H. glycines DAF-12 receptor ligand-binding domain; HEK293 GAL4-hgDAF12 UAS-luciferase reporter, agonist luminescence; normalized to butyrate control; activation, % at 6.8 µM; actives 1.8% (n = 370,000); AID 687014;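 active = activation above a cutoff set at the mean of all screened compounds plus 3 SD, cut at about 10% in these data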;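 also: 0% = DMSO wells and 100% = sodium butyrate wells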
DAX1 inh-2: blocks DAX1 repression of SF-1 activated StAR promoter. HEK293T StAR-luciferase reporter, SF-1/DAX-1 repression relief. inhibition, % at 6.8 µM. actives 1.1% (n = 370,000);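 active = inhibition above the mean over all tested compounds plus 3 SD, cut at about 3.6% in these data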;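 also: 0% = DAX-1 cells with DMSO and 100% = cells lacking DAX-1 with DMSO; higher inhibition means more luminescence from relief of DAX-1 repression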
hcDAF12 agonist: activators of H. contortus DAF-12 nuclear receptor; HEK293 hcDAF-12 lit1-tk-luc reporter, luminescence; 0% DMSO, 100% Δ7-dafachronic acid; activation, % at 6.8 µM; actives 1.4% (n = 370,000); AID 652067;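 active = activation above the mean of all tested compounds plus 3 SD, cut at about 5.5% in these data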;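 also: 100% = response to 3 µM Δ7-dafachronic acid high control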
ssDAF-12 act: S. stercoralis DAF-12 activation, primary screen. HEK293 ssDAF-12/GRIP1 lit1-tk-luc reporter, luminescence; % of 3 µM dafachronic acid response. activation, % at 6.8 µM. actives 1% (n = 370,000);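 active = activation above the mean over all tested compounds plus 3 SD, cut at about 0.9% in these data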;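 also: 0% = DMSO-only wells and 100% = 3 µM delta7-dafachronic acid wells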
hgDAF12 conf: hgDAF-12 agonism, confirmation assay. activation, % at 6.8 µM. HEK293 GAL4-hgDAF12 luciferase reporter, agonist mode; percent of butyrate response. actives 80% (n = 3,300). shares compounds with hgDAF12 agonist;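 active = mean activation over triplicate wells above the hit cutoff derived from the earlier primary screen, cut at about 11% in these data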;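 also: 0% = DMSO low control and 100% = 2 mM sodium butyrate high control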
LXRb DAF12 ctr: counter-screen for DAF-12 agonists: agonists of human LXR-beta | activation, % at 6.8 µM | 3,300 tested, under 10 active | AID 743051 | HEK293 Gal4-LXR luciferase reporter, 24 h | shares compounds with hgDAF12 agonist;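 active = mean activation of the triplicate above a set limit carried over from the primary screen, none filed active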
Numbers without * were called inactive; x = no result given.

SMILES	DAX1 inh-1	hgDAF12 agonist	DAX1 inh-2	hcDAF12 agonist	ssDAF-12 act	hgDAF12 conf	LXRb DAF12 ctr
COc1ccc(CN2CCN(C(=O)C3CCC(CNS(=O)(=O)c4ccc(C)cc4)CC3)CC2)c(OC)c1OC (stereo unspecified)	-1.3	0.1	-1.2	-2.9	-1.7	x	x
C=CCOc1cccc(/C=C/c2nc3ccccc3c(=O)[nH]2)c1	4.2	15.0*	3.5	4.3	1.3*	15.5*	0.8
OCCCc1cn(Cc2ccccc2)c2ccccc12	0.2	-0.3	0.2	0.2	-0.9	x	x
O=C(CSc1nnc(-c2ccc(O)cc2)o1)Nc1ccccc1	0.1	16.1*	2.3	3.2	-0.2	13.5*	0.7
CC(=O)N1CCN(c2ccc(NCc3ccc(F)cc3)cc2)CC1	3.4	-2.0	-1.7	-1.2	-1.7	x	x
O=C(NN=C1C2CC3CC1CC(Cl)(C3)C2)c1cccs1	5.0*	27.3*	4.0*	6.3*	0.3	1.9	0.1
Brc1ccc(-c2csc(-c3c[nH]c4ccccc34)n2)cc1	1.7	7.0	1.4	4.0	-0.1	x	x
O=C(N/N=C/c1ccccn1)c1cc(-c2cccc3ccccc23)n[nH]1	6.6*	14.5*	0.7	-0.8	-1.2	-0.9	0.1
COc1ccc2cc(C3=CC(=O)CCC3)ccc2c1	4.1	15.7*	1.6	6.2*	0.1	15.6*	0.9
CCN(CC)C(=O)CC[C@@H]1CC[C@]2(CCCN(S(C)(=O)=O)C2)O1	x	-1.0	0.2	1.4	-0.9	x	x
Cc1cccnc1NC(=S)Nc1ccc(Cl)c(Cl)c1	1.7	9.7	1.1	3.9	0.1	x	x
CCCc1cn(-c2ccc3c(c2)[C@@]2(CC(=O)N(C)C2c2ccccc2)C(=O)N3CC(C)C)nn1 (stereo partly specified)	x	-3.0	-0.7	-2.5	-1.0	x	x
C/C(=N\NC(=O)c1ccn[nH]1)c1cn(C)nc1C	2.3	15.1*	2.1	3.2	1.3*	10.1	0.3
Cc1cc(C(=O)N(C)CC2CCCN(CCc3ccc(F)cc3)C2)c(C)o1 (stereo unspecified)	1.0	0.1	-0.6	-1.8	-0.9	x	x
Cc1cccc(NC(=O)c2ccco2)c1C	2.5	-0.6	0.2	0.6	-0.9	x	x
CN1CCN(c2ccc(NC(=O)c3ccc(-c4ccccc4F)o3)cc2)CC1	2.0	24.0*	4.4*	5.4	1.4*	17.3*	0.8
Cn1cc([C@]2(O)C(=O)Nc3cccc(Cl)c32)c2ccccc21	x	0.9	-0.9	1.0	-0.7	x	x
Cc1ccccc1Cn1cc(NC(=O)c2cc(-c3ccco3)on2)cn1	-3.0	39.0*	-0.7	-0.9	-1.5	2.6	0.0
Fc1ccccc1NC(=S)N/N=C/c1ccccc1Br	1.2	16.2*	4.3*	3.8	0.5	11.8*	0.8
O=C(NN=C1CCCCCCC1)c1ccc2ccccc2n1	2.4	4.3	0.9	5.3	0.0	x	x
COc1cc(SC)ccc1C(=O)Nc1ccncc1	-1.6	3.7	-0.8	-1.7	-1.2	x	x
CCOC(=O)N/N=C\c1ccccc1OC/C=C/c1ccccc1	0.1	14.3*	-1.9	0.9	-0.5	8.4	0.2
O=c1c2c(nc3cc(-c4ccccc4)[nH]n13)CCC2	0.2	15.0*	2.5	3.0	-0.2	13.3*	0.8
Cn1c(COc2ccc(F)cc2)nc2ccccc21	2.2	9.3	0.7	4.1	-0.2	x	x
CCc1ccc(-c2cc(C(=O)N/N=C/c3ccccn3)[nH]n2)cc1	4.5*	18.1*	2.2	3.9	0.3	3.3	0.1
SMILES	DAX1 inh-1	hgDAF12 agonist	DAX1 inh-2	hcDAF12 agonist	ssDAF-12 act	hgDAF12 conf	LXRb DAF12 ctr
CC(=O)N1CCN(c2ccc(NC(=O)c3ccc4ccccc4c3)cc2)CC1	-1.1	-0.5	-0.4	-1.6	-1.5	x	x
O=C(Nc1ccccc1)c1ccc(-c2ccccc2Cl)o1	3.7	13.2*	2.7	4.6	0.1	13.0*	0.4
CCOC(=O)c1ccc(NC(=O)C2CC3CCC2C3)cc1 (stereo unspecified)	x	14.0*	3.0	6.5*	0.1	16.7*	1.0
O=C1NC(=Nc2ccc(O)cc2)S/C1=C/c1ccco1	-0.6	-1.0	-2.0	2.1	-0.6	x	x
Cc1nn2cc(-c3ccc(-c4ccccc4)cc3)nc2s1	0.8	15.3*	2.4	5.7*	0.9	16.0*	0.8
NC(N)=Nc1nc(C2COc3ccccc3O2)cs1 (stereo unspecified)	0.2	13.6*	1.9	5.5	0.3	17.5*	0.8
Cc1ccccc1NC(=O)c1cc2ccccn2n1	1.9	19.4*	3.3	6.0*	0.9	13.2*	0.8
CCC(C)c1ccc(OCc2ccc(C(=O)OC)o2)cc1 (stereo unspecified)	3.8	15.2*	3.2	4.5	1.0*	17.8*	0.7
CC1Cc2ccccc2N1C(=O)c1ccc(Br)o1 (stereo unspecified)	2.2	8.3	2.8	3.0	0.1	x	x
O=C(Nc1ccc(NC(=O)c2cccs2)cn1)c1ccccc1	1.1	15.8*	3.3	5.2	-0.2	15.3*	1.0
Cc1ccc(-c2cc(NC(=O)c3ccccc3[N+](=O)[O-])n[nH]2)cc1	-1.5	0.9	0.5	-0.6	-1.4	x	x
O=C(CSc1nc2ccccc2[nH]1)c1ccccc1F	2.0	16.2*	1.4	5.8*	-0.4	12.2*	0.6
Cc1nn2cc(-c3ccc(Cl)cc3)nc2s1	1.7	13.9*	3.9*	4.6	-0.1	15.6*	0.9
O=NN(CCCl)C(=O)NCC1=C[N+](=O)CC=C1	x	-1.4	1.1	1.4	-0.5	x	x
COC(=O)c1sc(NC(=O)COc2ccccc2C)nc1C	-0.2	-1.0	0.8	-0.3	-1.5	x	x
N/C(=N\OC(=O)Cc1ccccc1)c1ccccc1Cl	-0.9	13.7*	1.8	3.5	0.4	6.0	0.2
Fc1ccc(-c2nc3ccc(Cl)cn3c2Cc2ccsc2)cc1	x	8.6	0.6	-1.4	-0.9	x	x
c1ccc2nc3c(nc2c1)CCCC3	-0.4	-0.5	-0.2	-1.3	-0.7	x	x
Cc1ccccc1OCCNC(=O)c1ccc2ccccc2n1	2.6	15.3*	3.1	2.2	-0.4	12.1*	0.6
CCOc1ccc2nc(NC(=O)CCC(=O)c3cccs3)sc2c1	3.0	13.3*	1.4	4.7	-0.2	14.8*	0.6
COc1ccccc1OCC(=O)Nc1nc(C)c(C)s1	1.8	13.7*	1.4	2.4	0.5	12.2*	0.8
C=C(C)CN(CC)C(=O)CCc1nnc(CCCc2ccccc2)o1	1.9	17.4*	1.1	3.7	-0.1	11.9*	0.3
Cn1c(O)c(N=NC(=O)c2cc(-c3cccs3)nc3ccccc23)c2ccccc21	-1.3	0.2	0.0	2.5	-0.5	x	x
O=C(Nc1ccccc1)c1ccc2c(c1)OCCO2	0.7	13.3*	2.0	5.8*	0.2	13.1*	0.7
N#Cc1ccc(C(=O)Nc2nc3ccccc3[nH]2)cc1	0.1	16.0*	2.1	2.3	0.3	11.3*	0.7
